Here are results for five compounds from publication PMC11062922 (Nature Chemical Biology, 2023).

Where two headings read alike, the source gives them in different places.

Common to all, as to set-up: species or system human, MV4-11 + K-562 + COLO205 + SK-N-BE2 + OVCAR-8
The test system of assay [1] is COX5A. The conditions noted are these: read-out: apparent Kd; compound concentrations: 100 nM and 1000 nM (sheet 'Samples'), CATDS: 5.4646770087593201E-2; n = 1.
Assay [2] relates to CSNK1D. To be noted: read-out: apparent Kd, compound concentrations: 100 nM and 1000 nM (sheet 'Samples'), n = 1.
Assay [3] has as its system CSNK1E. To be noted: read-out: apparent Kd, compound concentrations: 100 nM and 1000 nM (sheet 'Samples'), n = 1.
Assay [4] deals with DDR1. To be noted: read-out: apparent Kd, compound concentrations: 100 nM and 1000 nM (sheet 'Samples'), n = 1.
Assay [5] deals with DDR2. The conditions noted are these: read-out: apparent Kd; compound concentrations: 100 nM and 1000 nM (sheet 'Samples'), CATDS: 5.1047862039129102E-2; n = 1.
Assay [6] concerns DYRK1A. The conditions noted are these: read-out: apparent Kd; compound concentrations: 100 nM and 1000 nM (sheet 'Samples'), CATDS: 4.6782776774364397E-2; n = 1.
Assay [7] concerns ILK. The conditions noted are these: read-out: apparent Kd; compound concentrations: 100 nM and 1000 nM (sheet 'Samples'), CATDS: 4.86206826406465E-2; n = 1.
Assay [8] has as its system JAK2. To be noted: read-out: apparent Kd; compound concentrations: 100 nM and 1000 nM (sheet 'Samples'), CATDS: 0.29618992494589602; n = 1.
The test system of assay [9] is MAPK10. To be noted: read-out: apparent Kd, compound concentrations: 100 nM and 1000 nM (sheet 'Samples'), n = 1.
Assay [10] deals with MAPK14. To be noted: read-out: apparent Kd, compound concentrations: 100 nM and 1000 nM (sheet 'Samples'), n = 1.
Assay [11] deals with MAPK8. To be noted: read-out: apparent Kd, compound concentrations: 100 nM and 1000 nM (sheet 'Samples'), n = 1.
For assay [12], the system named is MAPK9. To be noted: read-out: apparent Kd, compound concentrations: 100 nM and 1000 nM (sheet 'Samples'), n = 1.
The test system of assay [13] is MAPKAPK2. To be noted: read-out: apparent Kd, compound concentrations: 100 nM and 1000 nM (sheet 'Samples'), n = 1.
In assay [14] the test system is NLK. The conditions noted are these: read-out: apparent Kd, compound concentrations: 100 nM and 1000 nM (sheet 'Samples'), n = 1.
Assay [15] deals with RIPK2. The conditions noted are these: read-out: apparent Kd, compound concentrations: 100 nM and 1000 nM (sheet 'Samples'), n = 1.
Assay [16] relates to CLK1. The conditions noted are these: read-out: apparent Kd, compound concentrations: 100 nM and 1000 nM (sheet 'Samples'), n = 1.
Assay [17] relates to CLK4. To be noted: read-out: apparent Kd, compound concentrations: 100 nM and 1000 nM (sheet 'Samples'), n = 1.
Assay [18] relates to GAK. To be noted: read-out: apparent Kd, compound concentrations: 100 nM and 1000 nM (sheet 'Samples'), n = 1.
Assay [19] deals with TTK. The conditions noted are these: read-out: apparent Kd; compound concentrations: 100 nM and 1000 nM (sheet 'Samples'), CATDS: 0.53372982121950996; n = 1.
Assay [20] has as its system NQO2. The conditions noted are these: read-out: apparent Kd; compound concentrations: 100 nM and 1000 nM (sheet 'Samples'), CATDS: 0.189684513322773; n = 1.
Assay [21] relates to PIK3CD. To be noted: read-out: apparent Kd, compound concentrations: 100 nM and 1000 nM (sheet 'Samples'), n = 1.
In assay [22] the test system is NEK3. To be noted: read-out: apparent Kd; compound concentrations: 100 nM and 1000 nM (sheet 'Samples'), CATDS: 0.168041576676878; n = 1.
Assay [23] deals with PIK3CG. To be noted: read-out: apparent Kd; compound concentrations: 100 nM and 1000 nM (sheet 'Samples'), CATDS: 0.474922434423799; n = 1.
Assay [24] relates to CSNK1A1. To be noted: read-out: apparent Kd; compound concentrations: 100 nM and 1000 nM (sheet 'Samples'), CATDS: 7.9796856628157303E-2; n = 1.
Assay [25] relates to MAPK11. To be noted: read-out: apparent Kd; compound concentrations: 100 nM and 1000 nM (sheet 'Samples'), CATDS: 4.3828309846065103E-2; n = 1.
The test system of assay [26] is PIP4K2C. The conditions noted are these: read-out: apparent Kd; compound concentrations: 100 nM and 1000 nM (sheet 'Samples'), CATDS: 4.0260686940240001E-2; n = 1.

Consider `Clc1ccc(-c2nn3ncccc3c2-c2ccnc(Nc3ccc4c(c3)OCCO4)n2)cc1` [GW829116X], for which the potency estimated from few doses was 1390 nM in assay [1]; 637 nM in [2] (CATDS: 7.5632586412137201E-2); 1530 nM in assay [3] (CATDS: 5.2875216757628997E-2); 495 nM in [4] (CATDS: 8.5854125332601505E-2); 1710 nM in assay [5]; 2320 nM in assay [6]. For the same compound, the potency estimated from few doses was 2010 nM in assay [7]; 72.6 nM in assay [8]; 815 nM in [9] (CATDS: 6.7537775874855099E-2); 749 nM in [10] (CATDS: 7.0110586320851001E-2); 1230 nM in assay [11] (CATDS: 5.7180888411163297E-2); 177 nM in [12] (CATDS: 0.15745137005687401). For the same compound, the potency estimated from few doses in assay [13] (CATDS: 6.45632126081358E-2) is 904 nM; in [14] (CATDS: 6.2213467797214997E-2) it was 988 nM; in assay [15] (CATDS: 7.3862527968221903E-2), 670 nM.

As to `CNc1nc(Nc2ccc(C(=O)N3CCOCC3)cc2OC)nc2[nH]cc(Cl)c12` [JH-II-127], the potency estimated from few doses in [16] (CATDS: 0.13184639507044499) is 1090 nM; in assay [17] (CATDS: 0.153440234991533), 722 nM; in assay [18] (CATDS: 0.13551111713290001) it was 1000 nM; in [11] (CATDS: 0.168882234188796), 575 nM; in assay [12] (CATDS: 0.14872410543912701), 781 nM; in assay [19], 76.1 nM.

For `CCCCc1nn2ncccc2c1-c1ccnc(NC2CC2)n1` [GW684374X], the potency estimated from few doses in assay [2] (CATDS: 0.183460166751924) was 702 nM; in assay [3] (CATDS: 0.13214440190412699) it was 1590 nM; in assay [9] (CATDS: 0.138963906660688), 1370 nM; in [12] (CATDS: 0.12372123914536701), 1960 nM; in assay [20] it was 655 nM; in [21] (CATDS: 0.41134743817449698), 178 nM.

Regarding `CC(C)C(=O)N[C@@H]1CCN(C(=O)Nc2nc3c(s2)-c2nc(-c4ccccc4Cl)ncc2CC3)C1` [BI00047804], the potency estimated from few doses was 416 nM in assay [16] (CATDS: 0.240445755473225), 334 nM in assay [17] (CATDS: 0.26423272520910102), 1310 nM in assay [22] and 115 nM in assay [23].

Take `CN1CCC(n2cnc(-c3ccc(F)cc3)c2-c2ccnc(NCCO)n2)CC1` [SB-226879]: the potency estimated from few doses is 91.2 nM in assay [24]; 6.97 nM in assay [2] (CATDS: 0.29962108595450698); 21.2 nM in assay [3] (CATDS: 0.149531361707545); 2140 nM in assay [4] (CATDS: 4.0127184299889498E-2); 1240 nM in assay [18] (CATDS: 4.3389501889838297E-2); 126 nM in [9] (CATDS: 7.1886071403025706E-2). The potency estimated from few doses in [25] was 1170 nM; in assay [10] (CATDS: 0.120722189423433), 32.5 nM; in assay [11] (CATDS: 4.3769759721199501E-2), 1180 nM; in assay [12] (CATDS: 6.64061265651648E-2) it was 166 nM; in assay [13] (CATDS: 0.113562081493031), 37.1 nM; in assay [14] (CATDS: 0.178729596227966), 15.4 nM. For the same compound, the potency estimated from few doses is 85.3 nM in [21] (CATDS: 8.1619991171871006E-2), 2090 nM in assay [26] and 572 nM in assay [15] (CATDS: 4.98304008841833E-2).
